The source of these data is PubChem BioAssay (Tox21).

Values without a mark were called inactive. Inconclusive results are not listed. The source made the active and inactive calls. Unless noted, the call rests on the fitted dose curve; in most records, active means well fitted curve in the direction sought with a large enough effect in the repeat runs; inconclusive means weak or mixed curves; inactive means no such curve, though single readings can be large; an effect the other way counts as inactive or inconclusive.

The nature of assay [1]: qHTS assay to identify small molecule agonists of the estrogen receptor alpha (ER-alpha) signaling pathway in the presence of an antagonist - cell viability counter screen (AID 1259386). Further: series mostly up to about 92 µM; nearly all actives have a fitted effect of over 30% in size. In outline: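 Read-out: CellTiter-Fluor fluorescence after 1hr reagent incubation, measured in the same wells as the luciferase readout. VM7Luc4E2 cells were exposed to 15 compound concentrations with 10.0nM ICI-182,780 for 22hr at 37C.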

The target in assay [2] is Progesterone receptor (Homo sapiens) (UniProt P06401). Description: qHTS assay to identify small molecule agonists of the progesterone receptor (PR) signaling pathway (AID 1346784; calls by dose curve; further: nearly all actives have a fitted effect of over 30% in size). In outline: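 Reporter assay, GripTite PR-UAS-bla HEK 293T cells: 16 hr exposure to DMSO-dissolved compounds at 37C, 5% CO2, in steroid-depleted (2% charcoal-stripped FBS) medium; beta-lactamase measured by FRET fluorescence.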

The target is the same in assay [3]. In words: qHTS assay to identify small molecule antagonists of the progesterone receptor (PR) signaling pathway (AID 1346795; active means well fitted inhibition curve with a large enough effect in the signal ratio in the repeat runs, not every such curve was filed as active; the % refers to the signal ratio). In outline: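 Stimulus R5020 at 1 nM final; cells HEK293T PR-UAS-bla; medium with 2% charcoal-stripped FBS; compound exposure 16 hr at 37C, 5% CO2; detection by FRET beta-lactamase substrate, 2 hr, room temperature.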
In general terms: Quantitative high-throughput screening tests each substance at several concentrations.

A short description of assay [4]: qHTS assay to identify small molecule antagonists of the progesterone receptor (PR) signaling pathway - cell viability counter screen (AID 1346798). Further: series mostly up to about 92 µM; nearly all actives have a fitted effect of over 50% in size. In outline:
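In the same plates used for the beta-lactamase readout, cell viability of compound- and R5020-treated PR-UAS-bla HEK293T cells (16 hr, 37C) was assessed by CellTiter-Glo luminescence.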

The nature of assay [5]: qHTS assay to identify small molecule agonists of the progesterone receptor (PR) signaling pathway - cell viability counter screen (AID 1346799; calls by dose curve; further: nearly all actives have a fitted effect of over 45% in size). In outline:
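Multiplexed viability read: CellTiter-Glo luminescence, 30 min RT, following LiveBLAzer FRET measurement on PR-UAS-bla HEK293T cells exposed to compounds 16 hr.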

Assay [6] can be described thus: qHTS assay to identify small molecule antagonists of the TGF-beta/Smad signaling pathway - cell viability counter screen (AID 1346824). Further: nearly all actives have a fitted effect of over 50% in size. In outline: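 Cytotoxicity counter-screen run in the same wells as the beta-lactamase Smad reporter read: CellTiter-Glo luminescence after 30 min at room temperature. HEK 293T SBE-bla cells had 5 hr compound exposure at 37 C with TGF-beta1 (0.25 ng/mL stock).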

Assay [7] is described as follows: qHTS assay to identify small molecule agonists of the TGF-beta/Smad signaling pathway - cell viability counter screen (AID 1346829). Further: top concentration of the series differs between compounds; nearly all actives have a fitted effect of over 45% in size. In outline: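 CellTiter-Glo luminescence readout; SBE-bla HEK 293T cells, overnight plating, compound 5 hr at 37 C/5% CO2, then bla substrate 2 hr RT, then CellTiter-Glo 30 min RT.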
Assay [8] can be described thus: qHTS assay to identify small molecule agonists of the TGF-beta/Smad signaling pathway (AID 1346859; active means well fitted activation curve with a large enough effect in the signal ratio in the repeat runs, not every such curve was filed as active; the % refers to the signal ratio; further: series mostly up to about 77 µM). In outline: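 Screening used HEK 293T SBE-bla cells at 4,000/well. Test agents: 5 hr, 37 C. Detection: FRET substrate, 2 hr RT, then excitation 405 nm with emissions at 460 and 530 nm.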
Assay [9] has as its target Thyrotropin-releasing hormone receptor (Homo sapiens) (UniProt P34981). In words: qHTS assay to identify small molecule antagonists of the thyrotropin-releasing hormone receptor (TRHR) signaling pathway (AID 1346877; active means well fitted inhibition curve with a large enough effect in the repeat runs, not every such curve was filed as active; further: series mostly up to about 51 µM). In outline: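 HEK293/TRHR cells, 18 h, 37 °C; Ca2+ dye 2 h; cpd 5 min RT; TRH 1 nM final; fluorescence read 3 min, 1 s intervals; 15 concs, triplicate.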

Assay [10] has the same target. In words: qHTS assay to identify small molecule agonists of the thyrotropin-releasing hormone receptor (TRHR) signaling pathway (AID 1346891; calls by dose curve; further: series mostly up to about 58 µM). In outline:
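Readout was intracellular calcium fluorescence in TRHR-Hek293 cells. Cells were incubated 18 h, dye-loaded 2 h at 37 °C, and treated with compound in agonist mode.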

Assay [11] is described as follows: Human pregnane X receptor (PXR) small molecule agonists, qHTS cell viability counter screen (AID 1346977). Further: nearly all actives have a fitted effect of over 50% in size. In outline:
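In each well, the PXR reporter HepG2 line was checked for viability: CellTiter-Fluor reagent added 23hr post-dosing, fluorescence read after 1hr incubation at 37C.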

Assay [12] in a line: Caspase-3/7 induction in HepG2 cells by small molecules, qHTS assay (AID 1346978). Further: nearly all actives have a fitted effect of over 15% in size. In outline:
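Caspase-3/7 induction was measured by Caspase-Glo 3/7 luminescence (30 min, room temperature) after a 17 hr compound exposure of wild-type HepG2 cells seeded at 2,000 per well and pre-incubated 5 hr.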

Assay [13] is described as follows: Caspase-3/7 induction in CHO-K1 cells by small molecules, qHTS cell viability counter screen (AID 1346979). Further: nearly all actives have a fitted effect of over 35% in size. In outline: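 Following a 5hr settling period, CHO-K1 cells at 1,500 per well received DMSO-dissolved compounds. Cell viability was quantified 16hr later by CellTiter-Fluor fluorescence, measured after 1hr with reagent at 37C.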
Assay [14] can be described thus: Caspase-3/7 induction in CHO-K1 cells by small molecules, qHTS assay (AID 1346980). Further: nearly all actives have a fitted effect of over 15% in size. In outline: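 Luminescent Caspase-Glo 3/7 read (30min, room temperature) quantified apoptosis induction. Cells were wild-type CHO-K1, treated with compound for 17hr at 37 C and 5% CO2.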
Assay [15] is described as follows: Caspase-3/7 induction in HepG2 cells by small molecules, qHTS cell viability counter screen (AID 1346981). Further: series mostly up to about 92 µM; nearly all actives have a fitted effect of over 30% in size. In outline:
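Fluorescence read-out of live-cell protease activity (CellTiter-Fluor) after 1 hr with reagent. This was measured in the same wells as the caspase-3/7 luminescence, on HepG2 cells exposed to DMSO-dissolved compounds for 16 hr at 37 C.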

For assay [16], the target named is Nuclear receptor subfamily 1 group I member 2 (Homo sapiens) (UniProt O75469). In words: Human pregnane X receptor (PXR) small molecule agonists, qHTS assay (AID 1346982). Further: nearly all actives have a fitted effect of over 35% in size. Further: potency means the concentration at half of the fitted maximal effect. In outline: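 HepG2 PXR-Luc reporter line, 5% charcoal-stripped FBS; 5 hr pre-incubation, compound (DMSO) 24 hr at 37 C/5% CO2; ONE-Glo 30 min RT; luminescence read-out.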
Assay [17] addresses Acetylcholinesterase (Homo sapiens) (UniProt P22303). Description: Acetylcholinesterase (AChE) small molecule antagonists: colormetric cell-based qHTS assay (AID 1347395; calls by dose curve; further: nearly all actives have a fitted effect of over 30% in size). In outline: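 After overnight attachment at 37 C, SH-SY5Y cells get 30 min compound exposure; detection cocktail (acetylthiocholine, DTNB) then incubates 90 min at 37 C, and absorbance reflects AChE-generated thiocholine.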
On the % scale 0 is the no-effect control and ±100 the full control effect.

Acetylcholinesterase (Homo sapiens), sequence (P22303 whole entry, looked up): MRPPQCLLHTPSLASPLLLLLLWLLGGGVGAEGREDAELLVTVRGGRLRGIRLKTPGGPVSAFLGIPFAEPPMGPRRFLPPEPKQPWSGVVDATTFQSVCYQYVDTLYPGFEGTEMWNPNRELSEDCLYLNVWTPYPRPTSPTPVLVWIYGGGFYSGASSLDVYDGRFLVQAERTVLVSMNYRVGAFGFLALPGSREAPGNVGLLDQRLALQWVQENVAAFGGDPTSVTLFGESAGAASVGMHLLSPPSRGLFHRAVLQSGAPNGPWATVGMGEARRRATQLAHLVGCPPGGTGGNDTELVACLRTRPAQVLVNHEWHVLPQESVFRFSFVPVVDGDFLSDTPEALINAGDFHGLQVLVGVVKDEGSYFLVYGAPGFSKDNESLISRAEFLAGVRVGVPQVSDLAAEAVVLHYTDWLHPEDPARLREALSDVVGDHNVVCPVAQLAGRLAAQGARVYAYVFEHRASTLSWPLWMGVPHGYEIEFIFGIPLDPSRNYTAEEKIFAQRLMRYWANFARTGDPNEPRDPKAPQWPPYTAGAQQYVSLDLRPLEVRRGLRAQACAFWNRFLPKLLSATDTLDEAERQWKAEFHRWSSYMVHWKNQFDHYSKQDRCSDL
Thyrotropin-releasing hormone receptor (Homo sapiens), sequence (P34981 whole entry, looked up): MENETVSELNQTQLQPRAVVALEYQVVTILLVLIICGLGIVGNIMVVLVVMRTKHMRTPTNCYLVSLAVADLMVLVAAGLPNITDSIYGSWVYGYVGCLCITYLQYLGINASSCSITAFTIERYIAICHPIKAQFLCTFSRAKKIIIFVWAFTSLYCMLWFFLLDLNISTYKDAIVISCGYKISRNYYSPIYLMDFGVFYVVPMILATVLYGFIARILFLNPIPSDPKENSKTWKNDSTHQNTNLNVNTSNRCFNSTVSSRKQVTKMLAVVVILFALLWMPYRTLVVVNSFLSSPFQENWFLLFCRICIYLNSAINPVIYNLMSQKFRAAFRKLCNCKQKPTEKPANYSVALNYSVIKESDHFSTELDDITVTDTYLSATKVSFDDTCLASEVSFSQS
Nuclear receptor subfamily 1 group I member 2 (Homo sapiens), sequence (O75469 whole entry, looked up): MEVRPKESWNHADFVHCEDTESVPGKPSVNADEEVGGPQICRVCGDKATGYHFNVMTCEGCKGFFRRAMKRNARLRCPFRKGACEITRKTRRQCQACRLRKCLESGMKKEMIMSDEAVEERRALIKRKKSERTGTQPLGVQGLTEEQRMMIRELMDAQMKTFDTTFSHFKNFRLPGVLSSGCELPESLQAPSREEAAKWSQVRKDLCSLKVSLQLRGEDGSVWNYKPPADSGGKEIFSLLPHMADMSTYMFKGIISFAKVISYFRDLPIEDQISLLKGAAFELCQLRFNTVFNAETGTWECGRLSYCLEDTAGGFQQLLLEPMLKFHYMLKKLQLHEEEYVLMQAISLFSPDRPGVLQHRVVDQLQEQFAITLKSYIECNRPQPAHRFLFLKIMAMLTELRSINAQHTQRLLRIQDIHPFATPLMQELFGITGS
Progesterone receptor (Homo sapiens), sequence (P06401 whole entry, looked up): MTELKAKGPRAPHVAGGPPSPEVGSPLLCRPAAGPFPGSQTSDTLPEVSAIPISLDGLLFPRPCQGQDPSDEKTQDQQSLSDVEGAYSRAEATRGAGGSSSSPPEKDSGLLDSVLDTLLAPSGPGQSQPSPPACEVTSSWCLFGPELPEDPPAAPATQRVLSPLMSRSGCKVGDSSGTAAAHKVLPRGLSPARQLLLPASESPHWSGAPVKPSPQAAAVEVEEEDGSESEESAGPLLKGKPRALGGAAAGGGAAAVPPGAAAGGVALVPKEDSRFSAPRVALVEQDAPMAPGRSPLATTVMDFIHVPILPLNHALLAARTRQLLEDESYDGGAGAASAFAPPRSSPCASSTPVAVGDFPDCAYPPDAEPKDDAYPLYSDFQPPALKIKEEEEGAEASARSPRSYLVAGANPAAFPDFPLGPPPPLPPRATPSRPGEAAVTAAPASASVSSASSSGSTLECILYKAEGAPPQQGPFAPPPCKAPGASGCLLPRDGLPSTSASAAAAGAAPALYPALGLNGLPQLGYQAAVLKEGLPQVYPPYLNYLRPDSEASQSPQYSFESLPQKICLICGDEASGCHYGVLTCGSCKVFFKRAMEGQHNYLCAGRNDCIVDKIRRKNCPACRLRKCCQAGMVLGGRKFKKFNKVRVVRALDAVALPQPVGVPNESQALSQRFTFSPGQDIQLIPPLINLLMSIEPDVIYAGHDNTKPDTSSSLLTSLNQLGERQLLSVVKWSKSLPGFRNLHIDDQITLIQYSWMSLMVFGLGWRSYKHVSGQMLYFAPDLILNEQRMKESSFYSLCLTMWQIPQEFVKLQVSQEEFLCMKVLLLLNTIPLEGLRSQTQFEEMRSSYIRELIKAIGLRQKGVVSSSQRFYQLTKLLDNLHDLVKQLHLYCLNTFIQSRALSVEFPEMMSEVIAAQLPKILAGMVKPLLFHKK

Regarding `O=C(O)c1cc(I)cc(I)c1I`, the Potency result in assay [1], in [2], in assay [3], in assay [4], in [5] and in assay [6] was “inactive” in each case. The Potency entry in [7], in assay [9], in assay [11], in assay [12], in [13] and in assay [14] was “inactive” each time. Further, the Potency result in [15], in assay [16] and in [17] was “inactive” throughout. In addition, the compound was classed as inactive in [8] and in assay [10].

Turning to `C=C(Cl)Cl`, the Potency result in assay [1], in assay [2], in assay [3], in assay [4], in assay [5] and in assay [6] was “inactive” throughout. Further, the Potency entry in assay [7], in assay [11], in assay [12], in assay [14], in assay [15] and in assay [17] was “inactive” throughout. In addition, the outcome in [8] was inactive. The Potency in [16] is 58 µM (active).

Regarding `CCC1(CCC(C)C)C(=O)NC(=O)NC1=O`, the Potency entry in assay [1], in [2], in assay [3], in assay [4], in assay [5] and in assay [6] was “inactive” in each case. Moreover, the Potency result in [7], in [11], in [12], in [13], in assay [14] and in assay [15] was “inactive” each time. Also, the Potency entry in assay [16] and in assay [17] was “inactive” throughout. The outcome in assay [8] was inactive.

As for `CCCCC(CC)CO[N+](=O)[O-]` (stereo unspecified), the Potency entry in [1], in assay [2], in assay [3], in assay [4], in assay [5] and in assay [6] was “inactive” each time. The Potency result in [7], in [9], in [11], in assay [12], in [13] and in [14] was “inactive” each time. Moreover, the Potency entry in assay [15], in assay [16] and in assay [17] was “inactive” in each case. Also, the call in assay [10] was inactive.

On to `CCCBr`, for which the Potency result in [1], in [2], in assay [3], in assay [4], in assay [5] and in assay [6] was “inactive” each time. The Potency entry in assay [7], in [9], in assay [11], in assay [12], in assay [13] and in assay [14] was “inactive” each time. Moreover, the Potency result in assay [15], in assay [16] and in assay [17] was “inactive” in each case. For the same compound, the compound was classed as inactive in [8] and in [10].

As to `CCCCCCCCCCCCN=C(N)N`, the activity change, negative = cytotoxicity in assay [1] is -1.52% [at 3.27 µM]; in [4], 1.32% [at 3.27 µM]; in assay [5], 0.561% [at 3.27 µM]; in assay [7] it was -9.54% [at 2.72 µM]; in [11] it was 1.51% [at 3.27 µM]; in assay [13] it was -4.73% [at 3.27 µM]. In assay [15], the activity change, negative = cytotoxicity is -9.99% [at 3.27 µM]. Further, the activation is 2.06% [at 3.27 µM] in assay [2], 1.13% [at 2.72 µM] in [8], 0.32% [at 2.04 µM] in [10] and 13.3% [at 3.27 µM] in assay [16]. The activity change, negative = inhibition in [3] was 1.76% [at 3.27 µM]. Also, the viability change, negative = cytotoxic in assay [6] was -21.8% [at 2.72 µM]. Moreover, the figures for the activity, negative = inhibition in assay [9] and in [17] were 1.26% [at 1.81 µM] and -5.91% [at 4.07 µM], respectively. Moreover, in assay [12], the caspase activation is -1.34% [at 3.27 µM]. Moreover, the caspase-3/7 activation in assay [14] was -1.72% [at 3.27 µM].

Consider `CN(C)N`, for which the Potency entry in [1], in assay [2], in assay [3], in assay [4], in [5] and in assay [6] was “inactive” in each case. For the same compound, the Potency result in [7], in assay [9], in [11], in [12], in [13] and in assay [14] was “inactive” in each case. Moreover, the Potency entry in assay [15], in assay [16] and in assay [17] was “inactive” in each case. Besides, the result in [8] and in assay [10] was inactive.

Take `CC(Oc1cccc(Cl)c1)C(=O)O` (stereo unspecified): the Potency result in [1], in assay [2], in assay [3], in assay [4], in assay [5] and in assay [6] was “inactive” throughout. Moreover, the Potency entry in [7], in assay [9], in assay [11], in [12], in assay [13] and in assay [14] was “inactive” each time. Moreover, the Potency result in [15], in assay [16] and in assay [17] was “inactive” each time. Further, the result in assay [10] was inactive.

As for `C[C@H]1O[C@H](OC2[C@@H](O)[C@@H](O)C(O)[C@H](O)[C@H]2O)[C@@H](N)C[C@@H]1N=C(N)C(=O)O` (stereo partly specified), the Potency result in assay [1], in assay [2], in assay [3], in assay [4], in assay [5] and in assay [6] was “inactive” throughout. The Potency result in assay [7], in [9], in [11], in [12], in assay [13] and in [14] was “inactive” in each case. Also, the Potency result in [15], in assay [16] and in assay [17] was “inactive” each time. In addition, the call in assay [8] and in [10] was inactive.
